NTR1 ag: agonists of human NTR1, primary screen, imaging, U2OS cells, beta-arrestin-GFP, high content; actives 0.17% (n = 330,000); NTR1-U2OS beta-arrestin-GFP spot imaging, agonist mode; activation, % at 20 µM; Neurotensin receptor type 1 (Homo sapiens), P30989;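 active means activation at or above 40% of the spot to cytoplasm intensity ratio, with at least 20 cells analyzed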;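 further: 0% = DMSO without peptide and 100% = 100 nM NTR1 peptide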
Cardio protect: cardioprotection against H2O2-induced cell death, primary screen, uHTS, H9c2 cells, ATPLite luminescence. H9c2 cardiomyocytes, H2O2 injury protection, 2 h. protection from H2O2 cell death, % at 20 µM. actives 0.63% (n = 360,000). AID 588492, 2011;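 active means compounds giving at least 50% protection of heart cells from peroxide-induced death in the single-dose screen, raw or plate-pattern-corrected value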;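 further: 0% = DMSO wells with peroxide and 100% = DMSO wells without peroxide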
ALR inh: inhibitors of human ALR sulfhydryl oxidase, primary screen, biochemical, H2O2 detection, HRP-luminol luminescence, single point | FAD-linked sulfhydryl oxidase ALR (Homo sapiens), P55789 | purified ALR, DTT oxidation | inhibition, % (concentration not given with the values) | actives 3.8% (n = 290,000);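 active means mean replicate inhibition above about 79%, with every replicate also reaching it, limit read from the data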
SUMO HTRF inh: inhibitors of in vitro SUMOylation cascade, primary screen, biochemical, HTRF, uHTS. HTRF SUMOylation assay, SAE1/SAE2 + UBC9. inhibition, % at 35 µM. actives 0.36% (n = 290,000). AID 2006, 2009; in the data active means inhibition above about 50%, passing the limit was not always enough
NTR1 ag confirm: NTR1 agonists, single-dose retest, confirmation, imaging, U2OS cells, beta-arrestin-GFP, single concentration; shares compounds with NTR1 ag; actives 38% (n = 480); activation, % at 20 µM; NTR1-U2OS beta-arrestin-GFP translocation imaging; AID 504550, 2011;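 active means mean activation at 20 µM of at least 40%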;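 further: 0% = DMSO without peptide and 100% = 100 nM NTR1 peptide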
* = called active by the depositor; nt = no result shown. Shown are actives, neighbours in structure and some others; about 3.9% of the full set was active somewhere.

SMILES	NTR1 ag	Cardio protect	ALR inh	SUMO HTRF inh	NTR1 ag confirm
Cc1ccc(C(=O)OCC(=O)NCCc2ccccc2)cc1C	0	-5	-2	nt	nt
COc1ccc(-c2sc3cc(OC)c(OC)cc3c2-c2ccc(O)cc2)cc1	51*	-12	-2	nt	7
CCCCOc1ccc(CSC(=N)N)cc1Cl	50*	-7	99*	5	16
O=C(Nc1ccc(Cl)cc1)/C(=C/c1cccc(O)c1)c1nc2ccccc2s1	49*	-18	27	6	56*
CCc1nnc(NC(=O)c2ccc(OC)cc2OC)s1	0	-4	-4	1	nt
O=[N+]([O-])c1ccc(-c2cnc(SC(c3ccccc3)c3ccccc3)[nH]2)cc1	54*	-10	nt	5	18
COc1ccc(Cn2cc3c(-c4ccc(F)cc4)nnc-3c3cc(OC)c(OC)cc32)cc1	46*	-14	8	-2	78*
COc1ccc(/C=C(\C#N)C(=O)NCc2cccnc2)cc1OC	1	18	3	5	nt
C#CCSc1n[nH]c(-c2ccco2)n1	0	-6	-3	0	nt
CCN(CC)S(=O)(=O)c1ccc(NC(=O)COC(=O)c2ccc(-n3nc(C)cc3C)cc2)cc1	2	7	-3	-18	nt
O=C(/C=C/c1ccccc1F)c1cccc([N+](=O)[O-])c1	42*	-18	9	-2	61*
Nc1nc(Nc2ccccc2)nc(NC2CCCCC2)c1[N+](=O)[O-]	87*	-16	4	-28	33
CCNCC(=O)Nc1ccc(N2CCOCC2)cc1	-1	2	11	10	nt
OCCNc1nc(Nc2ccccc2Oc2ccccc2)nc(N2CCCC2)n1	46*	-4	9	nt	32
COc1ccccc1NC(=O)COc1ccc(Br)cc1CO	-2	8	-11	-15	nt
COc1ccc(-c2csc3[nH]c(=S)n(-c4ccccc4)c(=O)c23)cc1OC	0	3	83*	19	nt
CCC(C)NC(=O)C1CCCN(S(=O)(=O)c2ccc3c(c2)CC(C)N3C(C)=O)C1 (stereo not given)	-2	-17	-4	-1	nt
c1ccc(CNc2c(-c3cccc(SC4CCCCC4)c3)nc3ccccn23)cc1	40*	-17	0	nt	4

Screening data as filed in PubChem BioAssay.
